# In paper PMC12136788:
# Residue numbers refer to the chain shown, from its start. The full ranking holds about 24,000 sequences; the median of “enrichment r” is about 0.99, and the highest 2% start at about 3.7. The list comes from a sample in which the highest values are over-represented; it also holds similar and randomly drawn sequences.
# T1: UNK ZnF1-3 (human, UniProt Q9C0B0 31-174)
# T1 sequence: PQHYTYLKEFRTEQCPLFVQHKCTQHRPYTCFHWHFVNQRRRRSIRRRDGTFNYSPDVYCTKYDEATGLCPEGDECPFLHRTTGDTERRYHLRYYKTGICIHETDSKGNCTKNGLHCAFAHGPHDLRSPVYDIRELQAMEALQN
# B1: chr16:94690093:94690094:+_ENSMUSG00000040785_ENSMUST00000117648|mus_hu|mus_mus_mus_hu_True|1_48 (ssRNA)
# RNA: GGGAGUUCUACAGUCCGACGAUCGGGCUGGGAUGACGGACACACAGCCUCGAUUCCAGGGGGAAAAAGUCUUAGUCGAUACUAAUUUAAAAAGUAUAAUGAUUUUUGAAAAUCAGAUUACAUCUAUAAAAGAUGAAAGCACUUCAACAGAGGAUUGAGCAUCA
# B2: chr15:12269436:12269437:+_ENSMUSG00000022200_ENSMUST00000059680|mus_mus|motif|central (ssRNA)
# RNA: GGGAGUUCUACAGUCCGACGAUCUAAAAGACUUUUUCUUCUCAUUCCACAAGCCUCUAACUGUAACCUUCCUCUCAAAGCGGAUUCAAUUAACAUACAGCCACGUAAUCCAGAUGAUAUACAGUCAUUCCAAAAUGAUGUGUACAACAGAGGAUUGAGCAUCA
# B3: chr2:27118074:27118075:-_ENSMUSG00000009621_ENSMUST00000056176|mus_mus|FALSE|FALSE (ssRNA)
# RNA: GGGAGUUCUACAGUCCGACGAUCCACAGAUAUAUAAUGGGAGACUUAGAUGAAAUAAUUACAACUUCCCCUCCCCCUUCUAAAAUACAAACAGAUAAAACAUAACAGGACAAAAAAAGCUACAACAACAGAAAAACAAACAGACAACAGAGGAUUGAGCAUCA
# B4: chr1:235506153:235506154:+_ENSG00000152904_ENST00000391855|hu_mus|FALSE|FALSE (ssRNA)
# RNA: GGGAGUUCUACAGUCCGACGAUCGAAGACAGCUACACUUACAUAUAAUAAAUAAAUCUUAAAAAAAAAAAAAAGAAAAGAUAAAUGGGAUGAAGCCACUCCUCAUUUUCAACUGAAAGAAGCUACUGAGUCUAAUCCAGAAAGCAACAGAGGAUUGAGCAUCA
# B5: chr2:27118074:27118075:-_ENSMUSG00000009621_ENSMUST00000056176|mus_mus|motif|central (ssRNA)
# RNA: B3 RNA with U80G, A81G
# B6: chr5:145543945:145543946:-_ENSG00000133706_ENST00000545646|hu_hu|hu_hu_hu_mus_True|1_108 (ssRNA)
# RNA: GGGAGUUCUACAGUCCGACGAUCCUGAAUAGCCAGUGGUGGGAAAUAAUCAAGCCAGUGCUCUGCUUCAGAAAACUUCACUAUGUCGUCAUCAGAGAGCCCAAGGGAUUUCAUAAUGUCCCACUGGUACUUAGAAGAUCCAGCCAACAGAGGAUUGAGCAUCA
# B7: chr14:62194323:62194324:+_ENSG00000100644_ENST00000337138|hu_mus|motif|central (ssRNA)
# RNA: GGGAGUUCUACAGUCCGACGAUCUCUUUCAUCACAGUAAGAAAAUUUCAUAUCGAGGCUGUGUCGACUGAGAAAUGUCUUGCGGUCGGAAGGAAUUUCAAUAUUUGACGGAUGAGGAAUGGGUUCACAAAUCAGCACCAAGCACAACAGAGGAUUGAGCAUCA
# B8: chrX:15845472:15845473:-_ENSG00000182287_ENST00000329235|hu_mus|motif|central (ssRNA)
# RNA: GGGAGUUCUACAGUCCGACGAUCCCACAAGAAGUCAUCAGCAAGGGAGGACAGUUAUGUCAGUCCAAUUUCUUCAAGAACACGGCGUGGGGUUUCAGCUUCUUUUGCAUCCUCCUGCAGGAGAUCGGCCUGCUCAAUUGCUUUCAACAGAGGAUUGAGCAUCA
# B9: chr17:8508246:8508247:-_ENSG00000133026_ENST00000269243|hu_hu|motif|central (ssRNA)
# RNA: GGGAGUUCUACAGUCCGACGAUCGUACAUUUCAAUAAUAUUCUCAGAGUAAAUUGGAAGAUUCUUGUAAGGGUUUAUAACGGCACAGAAGAGUCCAGAAUAAGUAUAGAUUAGUCCUGAAUAGUAGCGAUCCUUCAGAUUAUGCAACAGAGGAUUGAGCAUCA
# B10: chr5:56168760:56168761:+_ENSG00000095015_ENST00000399503|hu_hu|motif|central (ssRNA)
# RNA: GGGAGUUCUACAGUCCGACGAUCUCUAGAAAAUAAGCAGCCAACGAGUUCCAUUCCAAACACCUGAAUCCAUGGCUCAGCGGAAUCUUUGUAAGCAGGAGGGAUUUGCUGAGUUCCAUAAUGAGUAAGGUUAAAAUUGCUCUCCAACAGAGGAUUGAGCAUCA
# B11: chr18:86887116:86887117:+_ENSMUSG00000024647_ENSMUST00000068423|mus_mus|motif|central (ssRNA)
# RNA: GGGAGUUCUACAGUCCGACGAUCCGCGUCAGCUCCGCCAUUGUUAAGGGAUUCAUGAGCAAUGAGCAAUGCCAGGUUACGGAGGGAUCCCAGAGAAUAAAUUAAAAAAAAAAAAAAAUGAAAUCCACGUUGCAAGUUUGAAGCCAACAGAGGAUUGAGCAUCA
# B12: chr17:39847130:39847131:+_ENSG00000173812_ENST00000469257|hu_mus|motif|central (ssRNA)
# RNA: GGGAGUUCUACAGUCCGACGAUCAUUACAUUAUACAAGCUGUGAGGUUUUUAAACUUGUGACAAGGGACAGAAGGGAAAUUCGGCUCAUUGCAAGGAAAUCCUCACUUAAGCUUCAGAGAGCCACAAGCACUUAAAACCCAUGCAACAGAGGAUUGAGCAUCA
# B13: chr18:86887116:86887117:+_ENSMUSG00000024647_ENSMUST00000068423|mus_mus|FALSE|FALSE (ssRNA)
# RNA: B11 RNA with G80U, G81A
# B14: 75584029_75587226_729_CDS_ENSG00000119638_ENST00000238616|human|control|control (ssRNA)
# RNA: GGGAGUUCUACAGUCCGACGAUCCGUCUCAGCCAUGGAAUACUCAGAAUUAAGUUUCUUUGCUAGGCCAUAAUCUCCAAGUUUUAUCAGGUUUGCCUUGGUCAGAAAAAUAUUUAAUGUCUUUAUAUCUCUAUGAAGGAUUCCCAACAGAGGAUUGAGCAUCA
# B15: chr19:7360422:7360423:-_ENSMUSG00000024969_ENSMUST00000032557|mus_mus|FALSE|FALSE (ssRNA)
# RNA: GGGAGUUCUACAGUCCGACGAUCAUAAGGAGGACUGCCACAGAAAGUAUCCAGCUUGUUCCCAAAGGUGAAUUCGUUGCUAAAGCCAAAGUCUGCAAUCUUGAUGUUCAUAUCAGCAUCCAGGAGCAGGUUUUCUGCCUUUAGCAACAGAGGAUUGAGCAUCA
# B16: 9136497_9143069_760_3pUTR_ENSMUSG00000033499_ENSMUST00000091829|mouse|control|control (ssRNA)
# RNA: GGGAGUUCUACAGUCCGACGAUCCAGAAUUCCAAUGUUUUUUUAAGUACUUCCCGAGGGUCUUCCUGGCUUUCUGGUUGAGACUCAUUUCCUCCCGUAUCGUUGUUCUCAGGCAGAGGUUCAUAUUCUGAAUGGUCCAGAGCCCAACAGAGGAUUGAGCAUCA
# B17: 40924096_40924216_925_3pUTR_ENSMUSG00000028423_ENSMUST00000098143|mouse|control|control (ssRNA)
# RNA: GGGAGUUCUACAGUCCGACGAUCUCGUUGGUCUUUCUCUAAGAUUAUCCUUUGGAAUGGGGGACAUGUUGGUUUUGGGCCCUGCAUUUAUAUGCCGCUGACUCUCCUGUUUUGGUGGGUUCCUGCCUGGCCGUGGUCUGGCCCCAACAGAGGAUUGAGCAUCA
# B18: chr14:89307221:89307222:+_ENSG00000165533_ENST00000346301|hu_mus|hu_hu_hu_mus_False|98_98 (ssRNA)
# RNA: GGGAGUUCUACAGUCCGACGAUCUCCUGUUUGGUUAGUUCCAGGGAGCUUCAAAGAUGUGCCAGGGCGUGGGACCUGAGCAAUAGCAUUUUCAUCCAGGAUCAUUUCAGCAAUUCCUUCCUGGUCCACAUCAAUUUCAUCUAUCAACAGAGGAUUGAGCAUCA
# B19: chr7:151048522:151048523:+_ENSG00000013374_ENST00000566856|hu_mus|motif|central (ssRNA)
# RNA: GGGAGUUCUACAGUCCGACGAUCCUGUUUCUUAUUUAUUACGAUCUUGAUGUAAUUUUCUUGAAAUCCGAAAGUUUCAGCGGUUUGACACCUCAGGUCUCUACCAGUGACAUGCAAGCGGGUCUCCAACAAGCUUUUCUUAUCCAACAGAGGAUUGAGCAUCA
# B20: chr18:33597908:33597909:-_ENSMUSG00000042834_ENSMUST00000171533|mus_mus|motif|central (ssRNA)
# RNA: GGGAGUUCUACAGUCCGACGAUCUACAUCAAAAGAGUACAUGGGUAAAAUAUAGAUAUACAGACAAUUGAUGAACAUAAACGGCGGGGCUUGUUACAUCUAAAUGAAGAAAAAAAAAAACCGUGGGGGGGACUCUCAGCCUCUCAACAGAGGAUUGAGCAUCA
# B21: chr2:160775391:160775392:-_ENSMUSG00000057133_ENSMUST00000039782|mus_hu|motif|central (ssRNA)
# RNA: GGGAGUUCUACAGUCCGACGAUCAAUGAGUCCAGGAGAUACUCCUGGGAUGAGAAAUGGGUUAAAAGCCACAGGACGGCGGGUAGUUAUUGCAGGUUCAGACUGAUCAGAAAAUGGACCUGGACCAGGCUUGUCCUCAGCUAACAACAGAGGAUUGAGCAUCA
# B22: chr2:160775391:160775392:-_ENSMUSG00000057133_ENSMUST00000039782|mus_hu|FALSE|FALSE (ssRNA)
# RNA: B21 RNA with G77U, G78A, G80U, G81A
# B23: chr18:33597908:33597909:-_ENSMUSG00000042834_ENSMUST00000171533|mus_mus|FALSE|FALSE (ssRNA)
# RNA: B20 RNA with G82U, G83A, G85U, G86A
# B24: chr2:29001751:29001752:+_ENSG00000213639_ENST00000296122|perfect_dup|motif|central (ssRNA)
# RNA: GGGAGUUCUACAGUCCGACGAUCAGCCAAUAGCAAACAAAUGGUUUCCAAAGACUGCUUUCCUCUGUCCACAUAAUCUCCGGAGAAAAGAUAGUUGGCUUCUGGUGGGAAACCUCCAUAUUCAAAUAAUCUCAGUAAAUCUGUCAACAGAGGAUUGAGCAUCA
# B25: chr1:38489269:38489270:+_ENSG00000183520_ENST00000537711|hu_hu|FALSE|FALSE (ssRNA)
# RNA: GGGAGUUCUACAGUCCGACGAUCUUUGAAGUUACUAGAAAACGACAACAGAUUUUUGAUACAGAAUGACAAGGCUUAUCUAUAACACGUCAACGUUUUCGACGACUCUGAAAUUUAUAAAUAGCUGGGGAGUUCACCGUUUCUCAACAGAGGAUUGAGCAUCA
# Target: T1, UNK ZnF1-3
# Assay: nsRBNS (natural sequence RNA bind-n-seq); RBNS binding buffer (assumed for nsRBNS): 25 mM Tris pH 7.5, 150 mM KCl, 3 mM MgCl2, 0.01% Triton X-100, 500 ug/ml BSA, 20 U/ml SUPERase-In, 4 C; UNK is unkempt and MSI1 is Musashi-1; names of the RNAs are library labels; protein concentration not given here; high values mean tight binding
row,Binder,binding signal
1,B1,0.785 enrichment R
2,B2,0.956 enrichment R
3,B3,4.31 enrichment R
4,B4,20.8 enrichment R
5,B5,3.78 enrichment R
6,B6,1.11 enrichment R
7,B7,1.84 enrichment R
8,B8,1.01 enrichment R
9,B9,1.92 enrichment R
10,B10,1.25 enrichment R
11,B11,8.87 enrichment R
12,B12,1.49 enrichment R
13,B13,6.14 enrichment R
14,B14,1.02 enrichment R
15,B15,0.665 enrichment R
16,B16,0.744 enrichment R
17,B17,0.527 enrichment R
18,B18,0.79 enrichment R
19,B19,0.692 enrichment R
20,B20,6.83 enrichment R
21,B21,1.1 enrichment R
22,B22,0.911 enrichment R
23,B23,7.83 enrichment R
24,B24,1.36 enrichment R
25,B25,1.2 enrichment R
